Pf growth 48h – Primary qHTS for delayed death inhibitors of the malarial parasite plastid, 48 hour incubation. P. falciparum luciferase growth in erythrocytes, 48 h. Potency, µM (series often up to 28.7 µM), hits mostly inhibitors. 5.9% of 310,000 active. AID 504832, 2011
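Firefly luciferase activity from engineered P. falciparum reports growth; inhibitors lower the luminescent signal. Cultures contained 2% hematocrit erythrocytes at 0.1% final parasitemia.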
Pf growth 96h – Primary qHTS for delayed death inhibitors of the malarial parasite plastid, 96 hour incubation; P. falciparum luciferase reporter growth, 96 h; Potency, µM (doses to about 28.7 µM), most hits filed as inhibitors; 6.9% of 320,000 active
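Compounds incubated with erythrocytes infected by luciferase-expressing P. falciparum (2% hematocrit, 0.05% parasitemia final) for 96 hours, 37 C in 5% CO2. Growth inhibition scored as decreased luciferase luminescence.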
Shiga toxin inh – A qHTS for Small Molecule Inhibitors of Shiga Toxin; AID 2315, 2010; inhibition, % at 38.7 µM; 9.2% of 290,000 active; Vero cells, Shiga toxin protein synthesis inhibition reporter; in the data active = inhibition mostly above about 28%, no sharp cut-off; inactive = mostly below about 43%
CHX counter – Cycloheximide Counterscreen for Small Molecule Inhibitors of Shiga Toxin; cell reporter, cycloheximide protein synthesis inhibition counterscreen; max response, %; 12% of 300,000 active; AID 2314, 2010; in the data active = max response mostly above about 13%, no sharp cut-off; inactive = mostly below about 14%; note: read at 38.3 µM for the half of the compounds with a filed dose
HCMV antiviral – qHTS Assay for inhibitors of the human cytomegalovirus (HCMV); HFF cells, HCMV-luciferase reporter, 72 h; hits give low values; activity change, negative = inhibition, % at 57.5 µM; 4.5% of 410,000 active; AID 1259415, 2018; in the data active = activity change below about -60%; inconclusive = no clear call, values can overlap the other calls; inactive = above about -39%
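Cell-based, HFFs, 1000 cells/well, 16 h 37C; cpds in DMSO + HCMV-luc, MOI 1 PFU/cell; 72 h 37C; OneGlo luminescence after 5 min RT; norm. to buffer vs Salinomycin 10uM.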
A number is an active result; i = inactive; ? = inconclusive; nt = no result given; + = active, no number; [ ] = dose if it differs, or a comment. Hits are enriched below; roughly 20% of the tested compounds scored in any of these assays. Unless noted, calls come from the whole dose curve; as a rule, active = well fitted inhibition curve with a large enough effect; inconclusive = small, poorly fitted or top-dose-only effect, or another doubt; inactive = no such curve, though single readings can be large or run the other way.

SMILES	Pf growth 48h	Pf growth 96h	Shiga toxin inh	CHX counter	HCMV antiviral
O=c1cc(-c2cc(O)c(O)c([C@@H]3O[C@H](CO)[C@@H](O)[C@H](O)[C@H]3O)c2)oc2cc(O[C@@H]3O[C@H](CO)[C@@H](O)[C@H](O)[C@H]3O)cc(O)c12	nt	nt	i	i	nt
COc1ccc(-c2cc(C#N)nc(N3CCNCC3)n2)cc1	nt	2.62µM	i	i	i
Cc1nc2ccccn2c1-c1ccnc(SCc2ccc(Cl)cc2)n1	5.86µM	1.85µM	i	i	?
CS(=O)(=O)c1ccc(C(=O)OCC(=O)NC(=O)C2CCCCC2)cc1[N+](=O)[O-]	?	?	i	i	-77.2
COc1ccc(C2(C)NC(=O)N(CC(=O)Nc3c(C)n(C)n(-c4ccccc4)c3=O)C2=O)cc1 (stereo not given)	i	i	nt	nt	i
COc1cccc(-c2nc(CS(=O)(=O)c3ccccc3)no2)c1	i	?	91	51	i
COc1ccccc1-c1noc(-c2cccnc2)n1	i	i	67	29	i
CCc1cc(-c2n[nH]c(C)c2-c2ccccc2Cl)c(O)cc1OC	?	i	80	32	?
COc1ccc(Cl)cc1-c1nc(SCC(=O)NCCN2C(=O)CSC2=O)n[nH]1	i	i	i	i	i
Cc1ccc2nc(SCn3nnc4ccccc4c3=O)[nH]c2c1	i	i	98	65	i
COc1ccc(-c2ccc(-c3noc(-c4cccc(OC)c4)n3)c(OC)n2)cc1	i	?	i	i	i
Cc1ccc2c(=O)cc(C(=O)Nc3nnc(C)s3)oc2c1	nt	nt	nt	nt	i
CCCC(=O)NC(c1ccc(OC)cc1)c1ccc2cccnc2c1O (stereo not given)	1.3µM	?	i	i	-99
Oc1c(Br)cc(Br)cc1CNc1ccccn1	i	i	i	i	?
O=C(NC1CCCCC1)C(=S)NCCc1ccccc1	i	i	i	i	i
Cc1nnc(SC(C)C(=O)N2CCc3ccccc32)s1 (stereo not given)	i	nt	i	i	i
O=C1c2c(-c3ccc(Br)cc3)noc2CCN1Cc1cn(Cc2ccccc2)nn1	nt	nt	nt	nt	i
O=C(O)c1ccccc1C(=O)Nc1ccc(Oc2cccc3ccccc23)cc1	i	i	i	i	-64
O=C(NC1CCCCC1)N(Cc1ccc(F)cc1)Cc1nc2ccccc2c(=O)[nH]1	10µM	i	i	i	i
Cc1ccc(OCC(=O)NC(=S)Nc2cccc(NC(=O)c3ccc(Cl)cc3Cl)c2)cc1	i	i	i	i	-73
CCCCn1nc(C(=O)Nc2ccc3c(c2)OCO3)c2ccccc2c1=O	nt	nt	nt	nt	i
O=C(Nc1ccccc1)c1ccc(S(=O)(=O)N2CCCCC2)cc1	?	?	19	11	?
COC(CNC(=O)c1ccc(CS(=O)(=O)c2ccc(Br)cc2)o1)OC	i[0.00184 µM]	i	i	i	i
Cc1ccc(C2CCN(C(=S)NC3CCCCC3)C2)cc1 (stereo not given)	i	?	70	20	?
Cc1ccc(S(=O)(=O)N2CCN(C(=O)c3ccco3)CC2)cc1	i	i	i	i	i
SMILES	Pf growth 48h	Pf growth 96h	Shiga toxin inh	CHX counter	HCMV antiviral
CSc1ccc(C2NN=C(c3ccccc3)S2)cc1 (stereo not given)	nt	nt	nt	nt	i
CC(C)(C)C1CCC(OCC(O)CN2CCN(Cc3ccccc3)CC2)CC1 (stereo not given)	?	?	i	i	i
Cc1ccc2nc(SCC(=O)Nc3cc(C(F)(F)F)ccc3N3CCOCC3)[nH]c2c1	nt	?	i	i	-89
CC(=C\C(=O)O)/C(=C\c1cccc2ccccc12)C(=O)O	?	i	83	25	i
COc1cccc(/C=C2\SC(=S)N(N3CCOCC3)C2=O)c1OC	i	i	i	23	i
Cc1ccc(CC2C(=O)N(c3ccccc3)C(=O)C2C)cc1 (stereo not given)	i	i	i	i	i
CCC(C)n1c(SCC(=O)/C(C#N)=C(\C)N)nc2ccccc2c1=O (stereo not given)	i	9.3µM	i	i	i
COc1ccc(-n2cc(CN(C)C3CCOCC3)c(-c3cccc(F)c3)n2)cc1	i	i	i	i	i
CC(=O)NCCNc1ccc([N+](=O)[O-])cn1	i	i	i	i	i
O=C(COC(=O)c1ccc2c(c1)OCO2)Nc1nc(-c2ccccc2)cs1	i	i	i	i	i
CCN(CC)CCNC(=O)c1cc2c(s1)-c1ccccc1SC2	i	i	i	i	-72
CCCNC(=O)C[C@@H]1C[C@H]2c3cc(NC(=O)c4ccc5c(c4)OCO5)ccc3O[C@H]2[C@@H](CO)O1	nt	nt	nt	nt	i
COc1ccc(NC(=O)/C(Cl)=C(/Cl)S(=O)Cc2ccc(Cl)cc2)cn1 (stereo not given)	i	?	i	i	-99.7
CCCNS(=O)(=O)c1ccc(CCC(=O)Nc2ccc3c(c2)OCCO3)cc1	?	?	i	i	i
Cc1ccc(NC(=O)Nc2cccs2)c(C)c1	nt	nt	nt	nt	i
O=c1c2ccccc2nnn1COc1cccc(Cl)c1	i	i	124.0	55.2	i
CCc1ccccc1Nc1nc2cc(Cl)c(Cl)cc2nc1-n1nc(C)cc1C	nt	nt	nt	nt	i
Cc1ccc(-c2nc(NCc3ccco3)n(C(=O)c3ccco3)n2)cc1	i	i	121.6	42.1	i
CCc1ccc(Cn2nnc(C(=O)Nc3ccc(OC)cc3OC)c2N)cc1	nt	7.4µM	i	i	i
Cc1ccc(N=C2CCCN2Cc2ccccc2)c(C#N)c1	i	?	+	18	?
Cc1ccc(C(=O)OCC(=O)NC2CCCC2)cc1C	i	i	54	22	-78
CCOC(=O)c1ccccc1NS(=O)(=O)c1ccc(OCC)cc1	nt	9.3µM	i	i	i
O=[N+]([O-])c1ccc(N2CCN(c3ccc(Cl)nn3)CC2)cc1NC1CC1	nt	nt	nt	nt	i
Cc1cc(NC(=O)CSc2nnc3ccc(-c4ccccc4)nn23)no1	nt	nt	nt	nt	i
O=C(CN1CCN(Cc2ccccc2)C1=O)NCCCN1CCOCC1	nt	2.9µM	i	i	i
SMILES	Pf growth 48h	Pf growth 96h	Shiga toxin inh	CHX counter	HCMV antiviral
Cc1noc(C)c1CSCC(=O)Nc1ccc(S(C)(=O)=O)cc1	i	?	nt	nt	i
Cc1ccc(C(=O)Nc2ncccc2C)o1	nt	nt	nt	nt	i
COc1ccc2[nH]c(=O)c(CN(CC3CCCO3)C(=S)Nc3ccc(C)cc3)cc2c1 (stereo not given)	i	i	i	i	i
Oc1cccc(-c2nc3ccc4ccccc4c3c3c2CCC3)c1	nt	i	127.1	59.0	i
COc1cc(OC)c(N(C)C(=O)c2sc3nc4n(c(=O)c3c2C)CCCC4)cc1Cl	nt	nt	nt	nt	i
Cc1ccc(NC(=O)NCc2ccccn2)cc1	i	?	74.7	34.6	i

Compound activity (PubChem)
